Assay [1] is described as follows: qHTS assay to identify small molecule agonists of the estrogen receptor alpha (ER-alpha) signaling pathway in the presence of an antagonist - cell viability counter screen (AID 1259386).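 Note: series mostly up to about 92 µM; cells exposed to compounds for 22 h at 37 °C before the viability read; nearly all actives have a fitted effect of over 30% in size.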 In short, it runs like this: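 VM7Luc4E2, stripped-serum pre-culture 5 d; 24hr plating; +ICI-182,780 10.0nM final; cpds 15 conc, 22hr, 37C/5% CO2; CellTiter-Fluor added at 21hr, fluorescence 1hr later.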

In assay [2] the target is Progesterone receptor (Homo sapiens) (UniProt P06401). Description: qHTS assay to identify small molecule agonists of the progesterone receptor (PR) signaling pathway (AID 1346784; calls by dose curve; note: nearly all actives have a fitted effect of over 30% in size). In short, it runs like this:
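PR-UAS-bla HEK 293T cells (beta-lactamase reporter under UAS) in 2% charcoal-stripped FBS, dosed with 23 nL compound after 6 hr, incubated 16hr at 37C. LiveBLAzer B/G FRET substrate added, fluorescence read after 2 hours.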

Assay [3] has the same target. Description: qHTS assay to identify small molecule antagonists of the progesterone receptor (PR) signaling pathway (AID 1346795; active = well fitted inhibition curve with a large enough effect in the signal ratio in the repeat runs, not every such curve was filed as active; the % refers to the signal ratio). In short, it runs like this:
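PR-UAS-bla HEK293T cells with beta-lactamase reporter under UAS control, in 2% charcoal-stripped FBS, treated with compounds plus 1 nM promegestone (R5020, final) for 16 hr at 37C. Read-out: FRET beta-lactamase substrate fluorescence after 2 hr at room temperature.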

Assay [4] in a line: qHTS assay to identify small molecule agonists of the progesterone receptor (PR) signaling pathway - cell viability counter screen (AID 1346799; calls by dose curve; note: nearly all actives have a fitted effect of over 45% in size). In short, it runs like this: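 Counter screen in the PR-UAS-bla HEK293T wells (2% charcoal-stripped FBS, 16 h compound exposure at 37 C) after the bla read. CellTiter-Glo added, 30 min at room temperature, luminescence read as cell viability.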

Assay [5] is described as follows: qHTS assay to identify small molecule antagonists of the TGF-beta/Smad signaling pathway - cell viability counter screen (AID 1346824). Note: nearly all actives have a fitted effect of over 50% in size. In short, it runs like this: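 SBE-bla HEK 293T cells, incubated overnight, then compound plus 0.25 ng/mL TGF-beta1 (stock added) for 5 hr at 37 C. Viability was read in the same wells by CellTiter-Glo luminescence after 30 min at room temperature.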

A short description of assay [6]: qHTS assay to identify small molecule agonists of the TGF-beta/Smad signaling pathway - cell viability counter screen (AID 1346829). Note: top concentration of the series differs between compounds; nearly all actives have a fitted effect of over 45% in size. In short, it runs like this:
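Luminescence from CellTiter-Glo, read after a 30 min room-temperature incubation, gives cell viability of SBE-bla HEK 293T cells treated 5 hr with compounds at 37 C.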

Assay [7] is described as follows: qHTS assay to identify small molecule agonists of the TGF-beta/Smad signaling pathway (AID 1346859; active = well fitted activation curve with a large enough effect in the signal ratio in the repeat runs, not every such curve was filed as active; the % refers to the signal ratio; note: series mostly up to about 77 µM). In short, it runs like this: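 SBE-bla HEK293T cells plated overnight, then compound exposure for 5 h at 37 C. Beta-lactamase reporter read with LiveBLAzer B/G FRET substrate after 2 h at room temperature, fluorescence at 405 nm excitation, 460/530 nm emission.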

Assay [8] concerns the target Thyrotropin-releasing hormone receptor (Homo sapiens) (UniProt P34981). Description: qHTS assay to identify small molecule antagonists of the thyrotropin-releasing hormone receptor (TRHR) signaling pathway (AID 1346877; active = well fitted inhibition curve with a large enough effect in the repeat runs, not every such curve was filed as active; note: series mostly up to about 51 µM). In short, it runs like this:
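Intracellular calcium fluorescence, read kinetically every second over 3 min, reports TRH-evoked signalling in HEK293 cells carrying TRHR. Test compounds were added 5 min ahead of a 1 nM TRH challenge.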

The target is the same in assay [9]. As to the kind of experiment: qHTS assay to identify small molecule agonists of the thyrotropin-releasing hormone receptor (TRHR) signaling pathway (AID 1346891; calls by dose curve; note: series mostly up to about 58 µM). In short, it runs like this: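 HEK293 cells expressing TRHR plated 18 h at 37 C/5% CO2, calcium dye-loaded 2 h at 37 C, then compound added (agonist mode); kinetic calcium fluorescence read 3 min at 1 s intervals; 15 concentrations in triplicate.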

A short description of assay [10]: Human pregnane X receptor (PXR) small molecule agonists, qHTS cell viability counter screen (AID 1346977). Note: nearly all actives have a fitted effect of over 50% in size. In short, it runs like this: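 PXR-Luc HepG2 cells (2,000/well, 5% charcoal-stripped FBS) preincubated 5 hr, then exposed to compounds 24 hr at 37 C. Viability read in the same wells by CellTiter-Fluor fluorescence, reagent added at 23 hr, 1 hr incubation.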

Assay [11] can be described thus: Caspase-3/7 induction in HepG2 cells by small molecules, qHTS assay (AID 1346978). Note: nearly all actives have a fitted effect of over 15% in size. In short, it runs like this:
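Wild-type HepG2 cells, 2,000/well, settled 5 hr at 37 C and 5% CO2, then compound-treated for 17 hr; caspase-3/7 activity read by luminescent Caspase-Glo 3/7 after 30 min at room temperature.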

Assay [12] in a line: Caspase-3/7 induction in CHO-K1 cells by small molecules, qHTS cell viability counter screen (AID 1346979). Note: nearly all actives have a fitted effect of over 35% in size. In short, it runs like this:
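Wild-type CHO-K1 cells (1,500/well) treated with compound after 5 h plating; after 16 h at 37C, viability read as CellTiter-Fluor fluorescence following 1 h reagent incubation, in the same wells as the caspase read.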

Assay [13] in a line: Caspase-3/7 induction in CHO-K1 cells by small molecules, qHTS assay (AID 1346980). Note: nearly all actives have a fitted effect of over 15% in size. In short, it runs like this: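 Wild-type CHO-K1 cells exposed to compounds for 17hr at 37 C, 5% CO2. Caspase-3/7 activity then measured by Caspase-Glo 3/7 luminescence after 30min at room temperature.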
Assay [14] can be described thus: Caspase-3/7 induction in HepG2 cells by small molecules, qHTS cell viability counter screen (AID 1346981). Note: series mostly up to about 92 µM; nearly all actives have a fitted effect of over 30% in size. In short, it runs like this:
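HepG2, WT, 2,000 cells/well; 5 hr pre-incubation 37 C/5% CO2; compound pin-transferred from DMSO; 16 hr exposure; CellTiter-Fluor, 1 hr; fluorescence read.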

Assay [15] deals with Nuclear receptor subfamily 1 group I member 2 (Homo sapiens) (UniProt O75469). Description: Human pregnane X receptor (PXR) small molecule agonists, qHTS assay (AID 1346982). Note: nearly all actives have a fitted effect of over 35% in size. In short, it runs like this: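 Luciferase signal from ONE-Glo (30 min, room temperature) measured activation of hPXR-driven CYP3A4 reporter expression in PXR-Luc HepG2 cells treated with compounds for 24 hr at 37 C.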

A short description of assay [16]: qHTS assay to identify small molecule antagonists of the progesterone receptor (PR) signaling pathway - cell viability counter screen (AID 1346798). Note: series mostly up to about 92 µM; nearly all actives have a fitted effect of over 50% in size. In short, it runs like this: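 PR-UAS-bla HEK293T cells, 3,000/well in 2% charcoal-stripped FBS medium, dosed with compounds plus R5020 agonist and incubated 16 h at 37C. Viability then measured in the same wells by CellTiter-Glo luminescence after 30 min at RT.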

In assay [17] the target is Nuclear receptor subfamily 1 group I member 2 (Rattus norvegicus) (UniProt Q9R1A7). As to the kind of experiment: Rat pregnane X receptor (rPXR) activation by small molecules, qHTS assay (AID 1346983). Note: nearly all actives have a fitted effect of over 20% in size. Conditions: rPXR luciferase reporter cells, One-Glo luminescence, 24 h; active compounds read high. In short, it runs like this: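 Cell-based rPXR activation assay: rPXR cells, 2,000 per well, rested 5hr at 37 C, then exposed to compounds in DMSO for 24 hr at 37 C. Luciferase activity read by One-Glo luminescence after 30 min at room temperature.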

For assay [18], the target named is Nuclear receptor subfamily 1 group I member 2 (Homo sapiens) (UniProt O75469). As to the kind of experiment: CYP3A4 induction through human pregnane X receptor (PXR) by small molecules, qHTS assay (AID 1346984). Note: nearly all actives have a fitted effect of over 40% in size. Note: potency is the fitted concentration of half-maximal effect. In short, it runs like this: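 Luminescence readout: luciferase signal after One-Glo (30 min, room temperature), following 3 h at 37C with 3uM final Luciferin-IPA P450 substrate. Cells were DPX-2 (HepG2, PXR/CYP3A4-luc co-transfected) dosed for 24 h.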

The target is the same in assay [19]. As to the kind of experiment: Human pregnane X receptor (PXR) activation by small molecules, qHTS assay (AID 1346985). Note: nearly all actives have a fitted effect of over 40% in size. In short, it runs like this:
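DPX-2 cells (HepG2 co-transfected with a PXR response element and a CYP3A4-promoter luciferase construct) were seeded at 2,000 per well, rested 5 hr at 37C, then exposed to DMSO-dissolved compounds for 24 hr. Activation was read as luciferase luminescence.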

Unmarked numbers belong to inactive results. Inconclusive results are not listed. Active and inactive are the calls of the source. Unless noted, calls come from the whole dose curve; as a rule, active = well fitted curve in the direction sought with a large enough effect in the repeat runs; inconclusive = weak or mixed curves; inactive = no such curve, though single readings can be large; an effect the other way counts as inactive or inconclusive.
% is set by controls: 0 for no effect and ±100 for the full control effect.

Sequence of Nuclear receptor subfamily 1 group I member 2 (Homo sapiens) (O75469 whole entry, looked up): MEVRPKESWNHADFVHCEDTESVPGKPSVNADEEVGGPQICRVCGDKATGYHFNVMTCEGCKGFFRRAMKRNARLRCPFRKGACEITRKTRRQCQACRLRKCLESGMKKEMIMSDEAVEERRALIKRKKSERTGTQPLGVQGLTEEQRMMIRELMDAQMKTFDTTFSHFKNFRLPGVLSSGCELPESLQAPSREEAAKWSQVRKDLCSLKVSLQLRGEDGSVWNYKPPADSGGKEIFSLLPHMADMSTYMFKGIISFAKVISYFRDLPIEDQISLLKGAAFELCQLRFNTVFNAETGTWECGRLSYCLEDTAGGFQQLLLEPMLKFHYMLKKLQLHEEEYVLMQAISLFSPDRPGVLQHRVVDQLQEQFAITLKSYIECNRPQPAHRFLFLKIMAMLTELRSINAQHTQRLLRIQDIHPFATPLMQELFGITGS
Sequence of Progesterone receptor (Homo sapiens) (P06401 whole entry, looked up): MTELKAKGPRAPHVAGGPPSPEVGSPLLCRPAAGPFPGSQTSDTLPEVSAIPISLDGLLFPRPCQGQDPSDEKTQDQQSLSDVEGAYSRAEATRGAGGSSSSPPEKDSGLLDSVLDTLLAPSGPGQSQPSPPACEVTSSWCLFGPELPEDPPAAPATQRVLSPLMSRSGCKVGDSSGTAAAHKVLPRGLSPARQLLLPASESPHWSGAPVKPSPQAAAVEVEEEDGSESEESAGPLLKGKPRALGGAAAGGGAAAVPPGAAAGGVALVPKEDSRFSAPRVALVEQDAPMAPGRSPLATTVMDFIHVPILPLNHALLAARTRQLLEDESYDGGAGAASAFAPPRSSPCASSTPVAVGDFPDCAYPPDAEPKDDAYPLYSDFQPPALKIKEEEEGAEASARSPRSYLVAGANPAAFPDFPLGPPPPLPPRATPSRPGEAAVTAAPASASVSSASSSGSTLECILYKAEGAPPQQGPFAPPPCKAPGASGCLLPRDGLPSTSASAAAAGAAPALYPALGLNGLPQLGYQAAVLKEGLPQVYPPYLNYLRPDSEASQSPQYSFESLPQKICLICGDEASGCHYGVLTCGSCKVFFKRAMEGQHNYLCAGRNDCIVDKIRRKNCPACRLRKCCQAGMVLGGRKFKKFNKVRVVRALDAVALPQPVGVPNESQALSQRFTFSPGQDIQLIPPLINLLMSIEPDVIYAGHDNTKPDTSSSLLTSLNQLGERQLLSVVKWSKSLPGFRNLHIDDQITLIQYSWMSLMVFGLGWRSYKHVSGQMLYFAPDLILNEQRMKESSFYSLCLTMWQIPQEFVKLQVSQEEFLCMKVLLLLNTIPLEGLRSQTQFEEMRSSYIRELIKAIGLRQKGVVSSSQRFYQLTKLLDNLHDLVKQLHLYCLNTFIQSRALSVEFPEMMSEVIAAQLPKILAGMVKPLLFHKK
Sequence of Thyrotropin-releasing hormone receptor (Homo sapiens) (P34981 whole entry, looked up): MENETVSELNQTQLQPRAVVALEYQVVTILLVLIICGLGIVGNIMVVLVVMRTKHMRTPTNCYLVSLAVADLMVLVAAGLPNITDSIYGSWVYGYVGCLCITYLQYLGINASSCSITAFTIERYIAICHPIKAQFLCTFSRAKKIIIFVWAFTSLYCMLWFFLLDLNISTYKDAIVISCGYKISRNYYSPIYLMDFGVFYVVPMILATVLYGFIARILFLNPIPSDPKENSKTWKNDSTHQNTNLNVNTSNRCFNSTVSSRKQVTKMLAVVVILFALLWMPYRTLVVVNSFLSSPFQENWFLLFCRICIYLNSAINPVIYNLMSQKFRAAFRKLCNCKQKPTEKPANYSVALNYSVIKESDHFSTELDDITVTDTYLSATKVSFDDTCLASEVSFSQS
Sequence of Nuclear receptor subfamily 1 group I member 2 (Rattus norvegicus) (Q9R1A7 whole entry, looked up): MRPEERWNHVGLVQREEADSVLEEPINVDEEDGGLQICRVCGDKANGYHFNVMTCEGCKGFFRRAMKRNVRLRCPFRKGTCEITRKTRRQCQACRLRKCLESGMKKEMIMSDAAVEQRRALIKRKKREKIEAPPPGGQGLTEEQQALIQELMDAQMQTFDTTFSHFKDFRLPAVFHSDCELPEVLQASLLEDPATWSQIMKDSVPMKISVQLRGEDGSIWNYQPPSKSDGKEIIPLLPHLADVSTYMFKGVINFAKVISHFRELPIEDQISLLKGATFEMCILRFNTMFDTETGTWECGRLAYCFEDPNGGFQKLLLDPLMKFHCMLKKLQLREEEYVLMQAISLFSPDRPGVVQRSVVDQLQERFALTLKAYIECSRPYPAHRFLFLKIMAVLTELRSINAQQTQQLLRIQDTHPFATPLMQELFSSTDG

Take `FC(F)(F)c1ccccc1-n1ccnc1`: the Potency result in [1], in [2], in assay [3], in [4], in [10] and in [11] was “inactive” each time. Moreover, the Potency result in assay [12], in assay [14] and in [15] was “inactive” each time. The result in assay [5], in assay [6], in [7], in assay [8], in assay [9] and in [13] was inactive.

As to `CCCOC(OCCC)OCCC`, the Potency result in assay [2], in assay [3], in [10], in assay [11], in assay [12] and in [15] was “inactive” in each case. Moreover, the outcome in assay [6], in assay [7] and in assay [13] was inactive.

Consider `CC(C)C[C@H](NC(=O)CNC(=O)[C@H](Cc1ccc(O)cc1)NC(=O)[C@H](CO)NC(=O)[C@H](Cc1c[nH]c2ccccc12)NC(=O)[C@H](Cc1cnc[nH]1)NC(=O)[C@@H]1CCC(=O)N1)C(=O)N[C@@H](CCCN=C(N)N)C(=O)N1CCC[C@H]1C(=O)NCC(N)=O` (stereo in doubt), for which the Potency entry in assay [1], in assay [3], in assay [16], in [10], in assay [11] and in assay [12] was “inactive” throughout. Further, the Potency entry in assay [14] and in assay [15] was “inactive” in each case. For the same compound, the compound was classed as inactive in assay [6], in [7], in assay [8] and in assay [9].

Consider `COc1ccc(-c2cc(=O)c3c(O)cc(O[C@@H]4O[C@H](CO[C@@H]5O[C@@H](C)[C@H](O)[C@@H](O)[C@H]5O)[C@@H](O)[C@H](O)[C@H]4O)cc3o2)cc1O`, for which the Potency result in [1], in [2], in assay [3], in assay [16], in [10] and in [11] was “inactive” each time. In addition, the Potency result in assay [12], in assay [15] and in assay [19] was “inactive” throughout. Further, the outcome in [5], in assay [7], in [8], in assay [9] and in [13] was inactive. In addition, the max activation in assay [17] is -2.2%. The Potency in assay [18] was 12.6 µM (active).

Regarding `CCCCN`, the Potency result in assay [1], in assay [3], in assay [16], in assay [10], in [11] and in [12] was “inactive” throughout. Further, the Potency entry in assay [14] was “inactive”. The call in [5], in assay [6], in assay [7], in [8] and in assay [9] was inactive.

On to `N#Cc1ccc(C(=O)O)cc1`, for which the Potency result in [1], in [2], in assay [3], in assay [10], in assay [11] and in assay [12] was “inactive” throughout. For the same compound, the outcome in [5], in assay [6], in [7], in assay [8], in assay [9] and in assay [13] was inactive.

As to `O=S(=O)(O)c1cc(O)c2ccc(Nc3ccccc3)cc2c1`, the Potency entry in assay [3], in [16], in assay [4], in assay [10], in assay [11] and in [15] was “inactive” in each case. The call in assay [5], in assay [6], in [7], in assay [8], in assay [9] and in assay [13] was inactive.

In the case of `CC(C)CCCCOC(=O)c1ccccc1C(=O)OCCCCC(C)C`, the Potency result in [1], in assay [16], in assay [4], in assay [10], in assay [11] and in assay [12] was “inactive” in each case. Further, in assay [14], the Potency result is “inactive”. The result in assay [5], in assay [6], in assay [7], in assay [8], in assay [9] and in assay [13] was inactive.

As for `Cc1ccsc1/C=C/C1=NCCCN1C`, the Potency entry in assay [3], in assay [16], in [10], in assay [11], in assay [12] and in assay [15] was “inactive” in each case. The Potency entry in [18] and in assay [19] was “inactive” throughout. Also, the outcome in [5], in assay [6], in assay [7], in assay [8], in assay [9] and in assay [13] was inactive. The max activation in assay [17] was -1.84%.

Values taken from PubChem BioAssay (Tox21).
